Measured values as given in the supplement of paper PMC11482750.
± gives the standard deviation of the averaged measurements.

How the values were obtained:
Experiment in all cases: control-subtracted net OSN firing rate; higher = stronger neuronal activation
Settings in all cases: odorant dilution (vol/vol): 1/100
phenethyl acetate = compound: CC(=O)OCCc1ccccc1 [phenethyl acetate]
Summary of the method: (§1)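 Values are replicate means from single sensillum recordings of palp or antennal olfactory sensory neurons. Recordings used 1–5-day-old fed female flies, either Scaptomyza species or D. melanogaster wild-type, mutant or at1 empty-neuron lines carrying Or42a homologs, stimulated with 1 s pulses of odorant (1:100 vol/vol in mineral oil or dimethyl sulfoxide, 20 μl on filter paper) into 16 ml/min filtered air. Spikes in a 0.5 s window beginning 0.2 s after onset were background-subtracted, doubled and corrected for solvent.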

fenchone = compound: CC12CCC(C1)C(C)(C)C2=O [fenchone]
Summary of the method: as §1

2-hexanol = compound: CCCCC(C)O [2-hexanol]
Summary of the method: as §1

4-ethylguaiacol = compound: CCc1ccc(O)c(OC)c1 [4-ethylguaiacol]
Summary of the method: as §1

methyl salicylate = compound: COC(=O)c1ccccc1O [methyl salicylate]
Summary of the method: as §1

guaiacol = compound: COc1ccccc1O [guaiacol]
Summary of the method: as §1

phenethyl alcohol = compound: OCCc1ccccc1 [phenethyl alcohol]
Summary of the method: as §1

Target | control-subtracted net OSN firing rate (phenethyl acetate) | control-subtracted net OSN firing rate (fenchone) | control-subtracted net OSN firing rate (2-hexanol) | control-subtracted net OSN firing rate (4-ethylguaiacol) | control-subtracted net OSN firing rate (methyl salicylate) | control-subtracted net OSN firing rate (guaiacol) | control-subtracted net OSN firing rate (phenethyl alcohol)
S. hsui pb3b-like | -7 ± 2.1 spikes/s | -2.67 ± 6.5 spikes/s | -6.67 ± 6.8 spikes/s | -5.67 ± 2.9 spikes/s | 1.33 ± 5.8 spikes/s | -2.33 ± 4.5 spikes/s | -2.67 ± 5 spikes/s
S. hsui pb2a-like | 1 ± 7.1 spikes/s | 140 ± 16 spikes/s | 6 ± 8 spikes/s | 3.33 ± 7.3 spikes/s | 6.33 ± 3.2 spikes/s | 8 ± 7.5 spikes/s | 3.67 ± 9.2 spikes/s
S. montana pb3a-like | 97 ± 35 spikes/s | -2.33 ± 6.9 spikes/s | 5.67 ± 13 spikes/s | -8.67 ± 17 spikes/s | 3.33 ± 9.9 spikes/s | -4.33 ± 12 spikes/s | -3.33 ± 15 spikes/s
Canton-S (D. melanogaster) pb2a | 0.286 ± 4.5 spikes/s | 166 ± 26 spikes/s | 3.43 ± 4.9 spikes/s | 4.86 ± 4.6 spikes/s | 3.43 ± 3.4 spikes/s | 6.86 ± 8.1 spikes/s | 6.29 ± 5.3 spikes/s
S. flava pb2b-like | 4.33 ± 11 spikes/s | -3.67 ± 6.9 spikes/s | 11.7 ± 17 spikes/s | 15 ± 14 spikes/s | 111 ± 28 spikes/s | 121 ± 31 spikes/s | 10 ± 17 spikes/s
S. pallida pb1b-like | -5.67 ± 17 spikes/s | -4.33 ± 7 spikes/s | -9 ± 8.8 spikes/s | 90 ± 36 spikes/s | 1.33 ± 16 spikes/s | 8.67 ± 28 spikes/s | 0.667 ± 14 spikes/s
S. flava pb3a-like | 160 ± 17 spikes/s | -2.67 ± 5.6 spikes/s | 6 ± 10 spikes/s | -3.33 ± 9.6 spikes/s | 5.67 ± 12 spikes/s | -5.33 ± 6.2 spikes/s | -3.33 ± 6.8 spikes/s
S. pallida pb3a-like | -17.3 ± 8.2 spikes/s | -13 ± 14 spikes/s | 94.3 ± 19 spikes/s | -8 ± 7.3 spikes/s | 6.33 ± 15 spikes/s | -11.7 ± 15 spikes/s | -15.7 ± 12 spikes/s
S. flava pb2a-like | 3 ± 11 spikes/s | 213 ± 48 spikes/s | 5.67 ± 11 spikes/s | 1.67 ± 6.6 spikes/s | 3 ± 8.7 spikes/s | 0 ± 13 spikes/s | 1.33 ± 4.7 spikes/s
S. pallida pb3b-like | -18.7 ± 18 spikes/s | -17 ± 12 spikes/s | -5.67 ± 12 spikes/s | -9.33 ± 13 spikes/s | 14.7 ± 24 spikes/s | -12.7 ± 18 spikes/s | -9.33 ± 19 spikes/s
Canton-S (D. melanogaster) pb3b | 153 ± 48 spikes/s | -2.83 ± 8.6 spikes/s | 1.5 ± 8.7 spikes/s | 0 ± 8.9 spikes/s | 0.833 ± 6.5 spikes/s | -2.5 ± 6.4 spikes/s | 1.33 ± 8.5 spikes/s
Canton-S (D. melanogaster) pb1b | -2 ± 8.4 spikes/s | 1.33 ± 9.9 spikes/s | -6.67 ± 6.2 spikes/s | 110 ± 36 spikes/s | -3.78 ± 12 spikes/s | 38 ± 29 spikes/s | 4.67 ± 5.4 spikes/s
S. pallida pb2a-like | 5 ± 5.3 spikes/s | 137 ± 13 spikes/s | 5.67 ± 6.6 spikes/s | 5.33 ± 4.8 spikes/s | 6.33 ± 3.9 spikes/s | 6.67 ± 4.8 spikes/s | 9.67 ± 8.8 spikes/s
S. montana pb1b-like | 5 ± 7.6 spikes/s | 2.33 ± 18 spikes/s | -16.3 ± 10 spikes/s | 109 ± 14 spikes/s | 7.67 ± 11 spikes/s | 24.7 ± 14 spikes/s | -7 ± 20 spikes/s
S. flava pb1b-like | -3.67 ± 9.3 spikes/s | 2 ± 13 spikes/s | -26.7 ± 21 spikes/s | 97 ± 18 spikes/s | -5.33 ± 20 spikes/s | 9.67 ± 7.5 spikes/s | -6 ± 20 spikes/s
